# In the library only some 2.8% were active in any assay of this set; here they are far more common.
# LDHA inh = inhibitors of human lactate dehydrogenase A; activity change, % (values are at about 110 or 230 µM); AID 1347041; purified LDHA, NADH/diaphorase-resazurin fluorescence; active compounds read low; 480,000 tested, 0.15% active; P00338; in the data active = activity change below about -30%; inconclusive = mostly about -25% to -30%;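 also: plate controls were DMSO wells for no effect and wells without enzyme for full effect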
#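 Human LDH5 at 2 nM final in Tris HCl pH 7.4 with 0.06 mM NADH and 0.2 mM pyruvate, reacted 5 minutes at room temperature. Remaining NADH coupled via diaphorase/resazurin; resorufin fluorescence read at 0 and 20 minutes, normalized to enzyme-free and DMSO wells.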
# RGS4 inhibitor = inhibitors of human regulator of G protein signaling 4. P49798. Transcreener GDP fluorescence polarization, RGS4-accelerated GTP hydrolysis. Potency, µM (series often up to 114 µM), for the others: top-dose activity change, negative = inhibition, usual class: inhibitors. 390,000 tested, 0.039% active. AID 504845; active = well fitted inhibition curve with a large enough effect; inconclusive = small, poorly fitted or top-dose-only effect; inactive = no such curve, though single readings can be large or run the other way; also: potency is read from the fitted curve at half-maximal effect; % is scaled to controls: 0 for no effect and ±100 for the full control effect; nearly all actives have a fitted effect of over 75% in size
# Target sequence (P49798 whole entry, looked up): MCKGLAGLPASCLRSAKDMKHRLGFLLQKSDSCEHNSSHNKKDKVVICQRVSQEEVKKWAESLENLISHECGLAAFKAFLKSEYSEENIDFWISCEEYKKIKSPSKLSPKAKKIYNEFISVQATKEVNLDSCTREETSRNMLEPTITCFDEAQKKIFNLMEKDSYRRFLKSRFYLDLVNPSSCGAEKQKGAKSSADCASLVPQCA
#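 MLSMR compounds (23 nl, pin-transferred) preincubated 10 min at room temperature with a 500nM (2x) first reagent, then RGS4 at 900nM (2x) plus Transcreener GDP mix added; fluorescence polarization (620/688 nm) read before and after 90 min at 30 °C.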
# PI4K2A inh = blocks human PI4K2A kinase activity | 420,000 tested, 0.13% active | activity change, negative = inhibition, % at 76.9 µM | Q9BTU6 | AID 1346378 | purified PI4K2A, ADP-Glo luminescence, 1 h; active compounds read low; in the data active = activity change below about -50%; inconclusive = mostly about -30% to -49%;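 also: -100% = wells without enzyme as full effect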
# Target sequence (Q9BTU6 whole entry, looked up): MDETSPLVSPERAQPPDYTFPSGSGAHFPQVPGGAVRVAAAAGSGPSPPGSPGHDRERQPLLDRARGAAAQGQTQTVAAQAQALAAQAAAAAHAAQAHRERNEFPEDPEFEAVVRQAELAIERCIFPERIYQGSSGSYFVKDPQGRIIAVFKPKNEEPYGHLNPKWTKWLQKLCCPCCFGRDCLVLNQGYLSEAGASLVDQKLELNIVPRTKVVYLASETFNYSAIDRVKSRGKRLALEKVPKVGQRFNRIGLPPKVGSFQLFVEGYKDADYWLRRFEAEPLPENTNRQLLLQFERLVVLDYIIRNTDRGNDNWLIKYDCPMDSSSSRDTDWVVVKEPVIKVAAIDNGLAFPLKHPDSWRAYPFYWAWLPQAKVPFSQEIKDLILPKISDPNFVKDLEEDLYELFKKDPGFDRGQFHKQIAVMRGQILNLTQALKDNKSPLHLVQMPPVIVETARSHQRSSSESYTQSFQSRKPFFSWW
#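 Compounds are screened against recombinant PI4K2A using PI as substrate and ATP, the latter dispensed at 300 microM. Reactions run one hour at ambient temperature before ADP-Glo detection; full inhibition defined by wells lacking enzyme.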
# D3 antag = antagonists of human D3 dopamine receptor; P35462; D3R cells, DiscoveRx beta-arrestin luminescence, antagonist mode; active compounds read low; max response, negative = inhibition, %; 360,000 tested, 2.5% active; in the data active = max response below about -50%; inconclusive = no clear call, values can overlap the other calls; also: % is scaled to controls: 0 for no effect and ±100 for the full control effect
#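 Cells plated overnight at 1500 cells/well, then exposed to library compounds with dopamine controls for 90 minutes at 37 degrees C. DiscoveRx reagent added for 30–60 minutes at room temperature; luminescence read, quantitative HTS format.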
# pAkt inh = Akt phosphorylation inhibition; Neuro2A IGF-stimulated pAkt S473 HTRF, 20 min; active compounds read low; activity change, % for hits at 50 µM; 360,000 tested, 0.32% active; in the data active = activity change below about -80%; inconclusive = mostly about -51% to -80%; also: % is scaled to controls: 0 for no effect and ±100 for the full control effect
#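 Single-point screen (50 µM final compound) in Neuro2A cells stimulated 20 min with 6 nM IGF at 37 deg C. After lysis, Ser473-phosphorylated Akt read by HTRF (ex 330 nm, em 615/665 nm) as the 665/615 ratio.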
# DRD3 agonist = agonists of human D3 dopamine receptor | P35462 | D3R DiscoveRx beta-arrestin cells, luminescence, 90 min | max activation, % | 410,000 tested, 0.58% active; in the data active = max activation above about 30%; also: 0% is about no effect
#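 Agonist mode: compounds and dopamine controls were applied to plated cells for 90 min at 37 degrees C after an overnight attachment at 1500 cells/well. Luminescent read-out followed 30 - 60 minutes at room temperature with DiscoveRx detection reagent.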
# * marks the source's active call; other numbers are inactive results; i = inactive; u = inconclusive; x = no result shown; [ ] = remark or other dose.
SMILES,LDHA inh,RGS4 inhibitor,PI4K2A inh,D3 antag,pAkt inh,DRD3 agonist
CCCN1CCO[C@@H]2c3cc(O)ccc3OC[C@H]21,4.8,u,-1.7,28.4,i,146.2*
N#C/C(=C/c1ccc(O)c(O)c1)C(N)=S,x,6.7µM*,-6.6,x,x,x
Cc1ccsc1C(=O)C1CCCN(Cc2cnn(C)c2)C1 (centres undefined),-8.9,-3.1%,-3.9,u,i,-13.7
CC(Cc1ccccc1Sc1ccc(O)cc1)N(C)C (centres undefined),-4.0,-3.0%,-7.2,-51.8*,i,-15.2
C=CCn1c(O)c(/C(C)=N/N2CCCCC2)c(=O)[nH]c1=O,-11.3,-4.1%,-3.6,4.1,i,4.2
CN1CC(C(=O)c2ccc([N+](=O)[O-])cc2)C(c2ccc(Cl)cc2)C1 (centres undefined),-1.1,-19.3%,3.4,-58.9*,i,-20.6
C/C(=C\c1ccc2c(c1)OCO2)[N+](=O)[O-],1.2,x,x,x,x,x
CC12CN3CC(C)(CN(C1)C3c1ccccn1)C2=O (centres undefined),6.1,x,x,x,x,x
CC(=O)c1c(C)[nH]c(C(=O)C(C)N(C)Cc2cccc(F)c2)c1C (centres undefined),12.9,x,x,x,x,x
CC(C)C12CN3CC(C(C)C)(CN(C1)C3c1cccnc1)C2=O (centres undefined),-2.0,-16.2%,5.0,-1.8,-108.2%*,-1.6
Cc1ccc(C)n1-c1c(C(=O)N2CCC3(CC2)OCCO3)sc2ncccc12,-2.6,x,x,x,x,x
CN(C)C(=S)SCC#N,2.6,x,x,x,x,x
CN1CCN(c2ccc(Cl)cc2N)CC1,-0.2,-19.4%,3.7,-6.3,i,-1.2
COC(=O)C1=C(c2cc3ccccc3s2)C[C@@H]2CC[C@H]1N2C(=O)NCc1ccc(F)cc1,2.3,14.5%,-6.6,-55.6*,i,-35.5
Cc1nc2cc(OC(=O)N(C)Cc3cccc(-c4ccncc4)c3)ccc2s1,-1.2,x,-4.9,128.5,i,32.9*
COC1CC2C=C(C)C=CC=CC(=O)NC(c3ccccc3)CC=CCCC(O)CC(=O)C2=C1O (centres undefined),-0.1,x,-12.5,-85.2*,i,10.8
COc1ccc(CCNCc2cccc(Br)c2)cc1,-1.4,x,x,x,x,x
CN1CCN(c2nc(N)c(Br)c(Cl)n2)CC1,4.7,3.1%,-2.5,-68.6*,i,-1.6
COc1ccc(CN2CC=C(c3ccc(F)cc3)CC2)cc1Br,3.4,-20.8%,-1.2,-68.1*,i,-23.6
COC(=O)C1=C(c2cc3ccccc3s2)C[C@@H]2CC[C@H]1N2C(=O)N1CCCCC1,3.0,-1.9%,0.6,-53.8*,i,-20.9
CCOCCCNC1CC(C)CC(C)(C)C1 (centres undefined),-7.1,x,x,x,x,x
N#Cc1ccc2nc(-c3ccc(CN4CCC(n5c(=O)[nH]c6ccccc65)CC4)cc3)c(-c3ccccc3)nc2c1,1.8,x,1.1,-56.5*,i,-8.8
c1nc(CN2CCNCC2)cs1,-0.8,x,x,x,x,x
O=c1oc2ccccc2c(O)c1C(c1ccc([N+](=O)[O-])cc1)c1c(O)c2ccccc2oc1=O,-67.0*,-30.9%,-4.8,-18.1,i,-14.1
CCOC(=O)C1C(=O)N(C)C2(C)CC1c1ccccc1O2 (centres undefined),-3.5,-13.9%,5.1,1.2,-114.2%*,-1.5
SMILES,LDHA inh,RGS4 inhibitor,PI4K2A inh,D3 antag,pAkt inh,DRD3 agonist
O=C1NC(=O)N(c2ccc(Cl)cc2)C(=O)/C1=C\c1ccc(Sc2nc3ccccc3[nH]2)o1,-76.4*,u,u,-20.7,i,-9.0
O=C(c1cn(Cc2ccccc2F)c2ccccc12)C1CCCCC1,16.6,x,x,x,x,x
Cc1cccc(N2C(=O)NC(=O)/C(=C\c3cccn3-c3ccc(Cl)cc3)C2=O)c1,-0.2,u,-50.2*,-16.8,i,-12.2
OC1(c2ccc(F)cc2)CC2CCC(C1)N2Cc1nnnn1C1CCCC1 (centres undefined),-3.4,-11.4%,-7.1,-109.8*,x,-22.5
CN=C(SCc1ccccc1)c1c(O)n(C)c(=O)n(C)c1=O,3.3,32.0%,-5.1,8.1,-108.1%*,4.1
O=S(=O)(F)CCS(=O)(=O)c1ccc(Cl)cc1,2.0,x,x,x,x,x
Cc1ccc(OCC(=O)N2CCN(Cc3cccnc3)CC2)cc1,-31.7*,-4.1%,-0.2,5.0,i,-5.4
COc1ccc(C(=O)C2CCCN(Cc3ccc(C)s3)C2)c(OC)c1 (centres undefined),-2.3,u,2.0,-68.9*,i,-16.3
COCCCn1c(N)c(C(=O)OCCOC)c2nc3ccccc3nc21,5.6,-12.6%[11.4 µM],-6.8,-0.3,i,3.4
O=C1NCN(c2ccccc2)C12CCN(CC1COc3ccccc3O1)CC2 (centres undefined),x,12.2%[56.9 µM],2.0,x,x,-24.1
COc1ccc(Cl)cc1C(=O)C1CCCN(Cc2cnc(C)s2)C1 (centres undefined),1.5,-20.4%,6.4,-55.8*,i,-7.9
COC(=O)C1=C(c2ccc(F)cc2F)C[C@@H]2CC[C@H]1N2C(=O)NCC1CC1,-8.3,22.4%,0.4,1.3,i,9.4
COc1ccc(C2SCC(=O)Nc3c2c(C)nn3C)cc1 (centres undefined),-0.7,x,x,x,x,x
O=[N+]([O-])c1cccc(CN2CCN(Cc3ccc(Cl)cc3)CC2)c1,-21.6,-19.2%,-7.3,-79.1*,i,-12.1
Cc1ccc(S(=O)(=O)N2Cc3ccccc3-n3nncc3C2)cc1,-11.8,13.6%,1.0,3.1,i,-12.6
CCCN1CCc2cccc3c2[C@H]1Cc1ccc(O)c(O)c1-3,16.7,u,-2.7,u,i,4.3
CC(C)(C)n1nnnc1C(CCc1ccccc1)N1CCC2(CC1)C(=O)NCN2c1ccccc1 (centres undefined),-2.0,x,1.6,-68.3*,i,-14.8
O=C1NCN(c2ccccc2)C12CCN(C(CCc1ccccc1)c1nnnn1-c1ccc3c(c1)OCCO3)CC2 (centres undefined),-9.2,x,-2.3,2.8,i,-3.9
Cc1[nH]nc2c1C(c1ccc(-c3ccccc3F)o1)SCC(=O)N2 (centres undefined),-2.9,x,x,x,x,x
CSc1ccc(CN2CCN(C(=O)COc3cccc(C)c3)CC2)cc1,-15.1,-4.8%,5.2,-11.3,i,-4.7
COC(=O)C1=C(c2cc3ccccc3o2)C[C@@H]2CC[C@H]1N2C(=O)NCCNC(C)=O,-3.4,-2.7%,-3.9,8.4,i,41.2*
CCCN(CCC)C1Cc2cc(OC)c(OC)cc2C1,-13.6,19.9%[56.9 µM],4.0,-103.5*,i,-89.7
Cc1ccc(OCC(=O)N2CCN(Cc3ccc(F)cc3)CC2)cc1,-22.0,-23.7%,0.6,x,x,-2.3
COCCCNC(=O)c1c(NC(=O)c2ccco2)n(Cc2ccccc2)c2nc3ccccc3nc12,23.1,u,-57.1*,-25.8,i,-13.1
C=CCn1c(O)c(C(C)=NCCN2CCCCC2)c(=O)[nH]c1=O,-9.9,-33.3%,1.7,-64.5*,i,-5.7
